{"source": "PubChem BioAssay (NCI)", "note": "This is part of a sample that, as a whole, favours compounds with a hit. Of some 83,000 tested, about 20% had one in any assay.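 Plates (96-well) were seeded with cells, treated with compound at one concentration, and incubated for 48 hours before percent growth was determined.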 Activity calls are given as the source filed them."}
{"test_system": "ACHN renal", "assay": "NCI-60 one-dose screen, 48 h (100 = growth as untreated, 0 = no growth, -100 = all killed)", "details": "10 µM unless noted", "description": "Growth inhibition of the ACHN human tumor cell line is measured as a screen for anti-cancer activity. Cells are grown in 96 well plates and exposed to the test compound for 48 hours. Compounds are tested at a single concentration, which is 10^-5 M for most compounds. The reported endpoint is percent growth (GI% or GIPRCNT), where numbers from 0 - 100% represent growth inhibition, and numbers from -100% - 0 represent cell death. For example, a value of 40 represents 60% growth inhibition. A value of 0 means no net growth occurred over the course of the experiment. A value of -40 indicates 40% of cells at the beginning of the experiment died by the end of the experiment. A value of -100 means all cells are dead at the end of the experiment.\nNCI-60 Human Tumor Cell Lines Screen was performed using the standard one-dose NCI protocol, which is described in more detail at https://dtp.cancer.gov/discovery_development/nci-60/default.htm.\nCompounds with GIPRCNT values below 10 were considered active. Activity score was based on GIPRCNT using the following formula: […]\nScore is 0 for GIPRCNT values of 100 or above, 50 for GIPRCNT values of 0, and 100 for GIPRCNT values of -100."}
{"smiles": "O=[N+]([O-])c1cc2c(cc1Br)C1C(C3C2C(Cl)(Cl)C(Cl)=C(Cl)C3(Cl)Cl)C(Cl)(Cl)C(Cl)=C(Cl)C1(Cl)Cl", "note": "(stereo not given)", "growth": "102% (inactive)"}
{"smiles": "CCN(CC)CCCNc1ccc(C)c2sc3ccccc3c(=O)c12", "growth": "20.9% (inactive)"}
{"smiles": "CCCCCCCC/C=C\\CCCCCCCCOc1cccc(CC(=O)NCC[N+]2(C)CCOCC2)c1", "growth": "94% (inactive)"}
{"smiles": "COc1nc2c(cc1S(=O)(=O)c1ccccc1)CCc1c-2cnn1-c1cccc(Cl)c1", "growth": "68.3% (inactive)"}
{"smiles": "CN1CCN(C)c2cncc(Br)c2C1=O", "growth": "108% (inactive)"}
{"smiles": "Cc1nn(CC(=O)O)c2c1C(=O)CC(C)(C)C2", "growth": "126% (inactive)"}
{"smiles": "O=C(Nc1ccc(Cl)c(Cl)c1)NC(CO)(CO)CO", "growth": "97.7% (inactive)"}
{"smiles": "CSC1=CC(=O)c2ccccc2C1=O", "growth": "24% (inactive)"}
{"smiles": "Cc1ccc(C)c2c1sc1nc3nc4sc5ccccc5n4c(=N)c3c(=O)n12", "growth": "99.1% (inactive)"}
{"smiles": "Cc1cc(=O)[nH]n1-c1cc(Cl)ccc1N", "growth": "100% (inactive)"}
{"smiles": "O=C1c2ccccc2C(=O)c2c(Nc3ccc(CCO)cc3)ccc(O)c21", "growth": "64.4% (inactive)"}
{"smiles": "Nc1c(Br)cc(Br)cc1-c1n[nH]c(=O)[nH]c1=O", "growth": "91.9% (inactive)"}
{"smiles": "O=C(NCc1ccc(F)cc1)C1CN(c2ccc(Cl)cc2)N(c2ccc(Cl)cc2)C1=O", "note": "(stereo not given)", "growth": "75.6% (inactive)"}
{"smiles": "CCN(CC)c1ccc(/C=C(\\C#N)c2cc3ccccc3[nH]2)cc1", "growth": "70.7% (inactive)"}
{"smiles": "COc1cc(/C=C2\\C(=O)Nc3ccccc32)cc(OC)c1O", "growth": "77% (inactive)"}
{"smiles": "COc1cccc2c(=O)c3c(sc12)c(NCCN(C)C)nc1ccccc13", "growth": "8.6% (active)"}
{"smiles": "COc1cc(/C=N/NC(=O)c2cnn3c2NC(c2ccccc2)C3)cc(OC)c1OC", "note": "(stereo not given)", "growth": "80.2% (inactive)"}
{"smiles": "CCCCCCCC/C=C\\CCCCCCCCOc1cccc(CC(=O)NCC[N+]2(C)CCCC2)c1", "growth": "99% (inactive)"}
{"smiles": "Nc1nc(-c2ccnc(Cl)c2)nn1-c1nc2ccccc2s1", "growth": "96.9% (inactive)"}
{"smiles": "CN(C)c1ccc(/C=C(\\C#N)c2cc3ccccc3n2C)cc1", "growth": "38.9% (inactive)"}
{"smiles": "O=c1ccc2ccccc2o1", "growth": "93.8% (inactive)"}
{"smiles": "O=C1C(Br)=C(c2ccccc2)C(=O)C(Br)=C1c1ccccc1", "growth": "92.2% (inactive)"}
{"smiles": "N#Cc1ccc(C(F)(F)F)nc1N1CCC(C(=O)Nc2ccc(Cl)cc2)CC1", "growth": "68.7% (inactive)"}
{"smiles": "Cn1c2ccc(Cl)cc2c2nn(C(=O)c3ccccc3)c(=O)nc21", "growth": "95.2% (inactive)"}
{"smiles": "COc1ccc(-c2nc3sc(C)cn3c2/C=C/C(=O)c2cc(OC)c(OC)c(OC)c2)cc1", "growth": "54.4% (inactive)"}
{"smiles": "Clc1ccc(Nc2nc(Nc3ccccc3)nc(Nc3ccc(-c4cc(-c5ccc(Cl)cc5)on4)cc3)n2)cc1", "growth": "47.1% (inactive)"}
{"smiles": "CCC(=O)Nc1nnc(Cc2ccc(OC)c(OC)c2)s1", "growth": "4.03% (active)"}
{"smiles": "COc1ccc(-n2ncc3c4nc(OC)c(S(=O)(=O)c5ccccc5)cc4ccc32)cc1", "growth": "44.2% (inactive)"}
{"smiles": "CSc1nnc(-c2sc3nnc(-c4ccccc4)c(-c4ccccc4)c3c2O)o1", "growth": "83.6% (inactive)"}
{"smiles": "Cc1ccc2c(N/N=C\\c3ccco3)cc(C)nc2n1", "growth": "39.5% (inactive)"}
{"smiles": "Cc1nc(NC(=O)COc2cccc(/C=C3\\COc4ccccc4C3=O)c2)sc1C", "growth": "-96.9% (active)"}
{"smiles": "COc1cc(CNCCCN2C(=O)c3ccc4c5c(ccc(c35)C2=O)C(=O)N(CCCNCc2cc(OC)c(OC)c(OC)c2)C4=O)cc(OC)c1OC", "growth": "-24.5% (active)"}
{"smiles": "OC[C@@H](O)[C@@H](O)CO", "growth": "103% (inactive)"}
{"smiles": "COC1(OC)C2(Cl)C=C(c3ccccc3)C1(Cl)C(Cl)=C2Cl", "note": "(stereo not given)", "growth": "108% (inactive)"}
{"smiles": "Nc1cc2[nH]c(=O)c3ccccc3c2cc1Br", "growth": "93.9% (inactive)"}
{"smiles": "CN1CCN(c2nc(-c3ccncc3)nc3sc4c(c23)CCCCCC4)CC1", "growth": "68.3% (inactive)"}
{"smiles": "C=C(C)CCCC(C)CC#N", "note": "(stereo not given)", "growth": "103% (inactive)"}
{"smiles": "Cc1oc2c(c1C(=O)N1CC[C@@H](N)C1)C(=O)c1c(c(O)c3ccccc3c1O)C2=O", "growth": "14.8% (inactive)"}
{"smiles": "OB(O)c1ccccc1", "growth": "107% (inactive)"}
{"smiles": "O=C1C=CC(=O)N1CCCCCCCCCCN1C(=O)C=CC1=O", "growth": "80.3% (inactive)"}
